PubChem BioAssay AID588726 (The Scripps Research Institute Molecular Screening Center, 2011)
The whole screen tested about 360,000 compounds, of which about 8,200 (2.3%) were called active. The entries come from a sample that favours actives as a whole. Values without a mark were called inactive. No stated cut-off is given here; in the data, active means inhibition above about 27%; inactive means the rest.

molecular target: Fructose-bisphosphate aldolase (Mycobacterium tuberculosis (strain ATCC 25618 / H37Rv)) (UniProt P9WQA3); test: Mtb FBA enzyme inhibitors, primary screen, biochemical, fluorescence, strain H37Rv (AID 588726);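 further: 0% = vehicle and 100% = reference inhibitor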; settings: purified M. tuberculosis FBA, fluorescence read-out, at 1 µM, stronger effect = higher value
Sequence (P9WQA3 whole entry, looked up): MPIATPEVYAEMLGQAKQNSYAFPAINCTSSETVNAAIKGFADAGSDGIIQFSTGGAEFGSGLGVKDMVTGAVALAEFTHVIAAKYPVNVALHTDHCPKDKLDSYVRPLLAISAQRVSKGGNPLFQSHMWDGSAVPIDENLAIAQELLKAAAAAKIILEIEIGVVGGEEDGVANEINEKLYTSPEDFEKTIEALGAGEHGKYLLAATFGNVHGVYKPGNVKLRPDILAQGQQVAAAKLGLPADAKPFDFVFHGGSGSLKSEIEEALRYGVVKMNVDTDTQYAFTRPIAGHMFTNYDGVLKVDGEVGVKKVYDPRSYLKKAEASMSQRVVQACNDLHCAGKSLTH

Row | Compound | inhibition
1 | CCCSc1nc2c(c(=O)n(C)c(=O)n2C)n1Cc1ccc(C)cc1 | 1.01%
2 | O=[N+]([O-])c1cccc(C=NN=Cc2ccccc2O)c1 | 1.54%
3 | CCOC(=O)c1cnc2sccn2c1=O | 20.1%
4 | COc1ccccc1NC(=O)COc1ccc(C(=O)OCC(=O)N(C(C)C)C(C)C)cc1OC | 33.2% (active)
5 | CCN(CC)CCNCc1ccc(OCc2ccc(Cl)nc2)c(OC)c1 | -0.85%
6 | COc1ccc(/C=C/C(=O)NC(=S)NN2CCCCC2c2cccnc2)cc1 (stereo unspecified) | 1.24%
7 | CCOc1c2ccc(C(=O)NCc3ccc(OC(F)(F)F)cc3)cc2nn1C | 44% (active)
8 | NS(=O)(=O)c1cc2c(cc1Cl)NC(C(Cl)Cl)NS2(=O)=O (stereo unspecified) | 2.88%
9 | N#C/C(=C/c1ccc(N2CCCCC2)o1)C(=O)NCCc1c[nH]c2ccccc12 | -32.6%
10 | COc1cccc(C2CC(c3ccccc3)=NN2S(=O)(=O)c2ccccc2)c1OC (stereo unspecified) | 0.19%
11 | Cc1ccc(S(=O)(=O)N2CCC(C)CC2)cc1C(=O)NCc1ccccn1 | 2.4%
12 | C#Cc1cc(N2CCN(C(=O)c3ccoc3)CC2)n2nc(-c3cccc(Cl)c3)cc2n1 | 51.1% (active)
13 | Clc1nc(NC2CCCC2)nc(N2CCOCC2)n1 | 2.59%
14 | CC(CN1CCOCC1)c1ccccc1 (stereo unspecified) | -0.87%
15 | O=C(Nc1ccc2c(c1)OCCO2)C1CCCC1 | -2.43%
16 | O=C1c2ccccc2C(=O)C1c1ccccc1 | 4.16%
17 | COc1ccc(S(=O)(=O)N2CCC(C(=O)NCCC(=O)NCCc3cccc(F)c3)CC2)cc1 | 3.06%
18 | O=c1[nH]c(=O)n(Cc2ccco2)c2c1C(C(F)(F)F)(C(F)(F)F)N=C(c1ccco1)N2 | 1.76%
19 | COC(=O)c1ccccc1NC(=O)CN(Cc1ccccc1)S(C)(=O)=O | 5.21%
20 | CC(=O)Nc1ccc2nc(NC(=O)CS(=O)(=O)c3ccc(F)cc3)sc2c1 | 1.63%
21 | CN(C)CCCN(Cc1cc2cc3c(cc2[nH]c1=O)OCCO3)C(=O)NC1CCCCC1 | 26.5%
22 | NS(=O)(=O)c1ccc(CCNC(=O)CNC(=O)Cc2ccccc2)cc1 | 4.09%
23 | O=C1c2ccccc2C(c2nc3ccccc3[nH]2)N1c1ccccc1 (stereo unspecified) | 0.93%

Row | Compound | inhibition
24 | CCCNC(=O)c1c(N)n(-c2ccc(S(N)(=O)=O)cc2)c2nc3ccccc3nc12 | 102% (active)
25 | CCCN(CCc1ccccc1)C1CCc2c(O)cccc2C1 (stereo unspecified) | 3.16%
26 | CN1CCn2cnc(C(=O)NCC(=O)OC(C)(C)C)c2C1=O | -1.37%
27 | CCOC(=O)c1[nH]c2ccc(OC)cc2c1NC(=O)CCN1CCN(Cc2ccccc2)CC1 | 49.8% (active)
28 | CC1CCN(S(=O)(=O)c2ccc3c(c2)n(C)c(=O)n3C)CC1 | -1.94%
29 | COc1cccc(Cn2cnc3c([N+](=O)[O-])c(C)c(C)cc32)c1 | -3.25%
30 | Cc1cc2cc3n(c2nn1)N=C(Cl)CC3 | 83.2% (active)
31 | Cn1c(=O)c2cc(NC(=O)NCCc3cccs3)ccc2n1Cc1cccc(C(F)(F)F)c1 | 141% (active)
32 | O=C1CC(Cc2ccc(Cl)cc2)C(=O)N1c1cc(Cl)ccn1 (stereo unspecified) | -3.99%
33 | CC(C)NC(=S)Nc1cccc2cnccc12 | -1.91%
34 | O=C(OCC(=O)N1CCc2ccccc21)c1ccc([N+](=O)[O-])cc1 | -3.08%
35 | OCC[C@H]1C[C@@H](O)[C@H](O)[C@]2(OCCCc3ccccc32)O1 | 2.25%
36 | CCOC(=O)C1CCCN(C(=O)CSc2nnc3nc(C)cc(C)n23)C1 (stereo unspecified) | 7.69%
37 | Cc1cccc(-c2cnc(C(O)c3cc(C)cc(C)c3)[nH]2)c1 (stereo unspecified) | -2%
38 | CCSc1nc(=S)n(CC)c(C)c1C(C)=O | -0.42%
39 | Cc1cc(Br)ccc1SCC(=O)OCC(=O)NCc1ccc2c(c1)OCO2 | -1.37%
40 | COc1ccc(OC)c(CN2C(=O)CCC2(C)C(=O)NC2CCCCCC2)c1 (stereo unspecified) | -0.66%
41 | CN1C(C(=O)NCC2CC2)CC2Cn3c(nc4ccccc43)C21 (stereo unspecified) | -0.07%
42 | Cc1ccc(C2CC(c3cccc(NS(C)(=O)=O)c3)=NN2S(C)(=O)=O)cc1 (stereo unspecified) | -2.56%
43 | C#CCNC(=O)C1=C[C@@H](c2ccccc2)[C@H](CCCO)[C@@H](OCC)O1 | 0.54%
44 | NC(=O)COc1ccc2c3c(c(=O)oc2c1)CCCCC3 | 114% (active)
45 | CN1C(=O)c2ccc(NC(=O)C3CCCCC3)cc2C1=O | 33.2% (active)
46 | COc1cc(C(=O)NCc2nnc(SCC(=O)Nc3nc4ccc(C)cc4s3)o2)cc(OC)c1OC | 1.7%

Row | Compound | inhibition
47 | Cc1ccc(-n2c(SCC(=O)N3CCC(C(=O)O)CC3)nc3ccccc3c2=O)cc1C | -6.87%
48 | Cn1c(CCNS(=O)(=O)c2ccc(F)cc2)nnc1SCc1cccnc1 | -0.16%
49 | CSc1ncccc1C(=O)OCc1ccc(Br)cc1 | 2.13%
50 | CCN1CC=C2C(C#N)=C(N)C(C#N)(C#N)[C@H](c3ccoc3)[C@H]2C1 | 28% (active)
51 | O=C(CCS(=O)(=O)Cc1ccccc1F)NCCCN1CCCCC1 | -1.06%
52 | COc1ccc(NC(=O)N2CCCC(C(=O)Nc3ccccc3OC)C2)cc1 (stereo unspecified) | 1.71%
53 | CC(C)(C)C(=O)CSc1ccc(S(=O)(=O)N2CCCC2)cn1 | 1.92%
54 | Cc1cc(=O)oc2c(C(=O)c3ccccc3)c(OCC(N)=O)ccc12 | 0.48%
55 | O=C(CN1C(=O)c2cccc3cccc(c23)C1=O)N1CCCCC1 | 31.8% (active)
56 | O=C(NCc1cccc(Cl)c1)C1=CC=CN2CCS(=O)(=O)N=C12 | 30.5% (active)
57 | C/C(=C\c1ccco1)CN1CCC(N2CCC(C(=O)N3CCOCC3)CC2)CC1 | -2.26%
58 | Cc1ccc(NC(=O)CN(C)C(=O)COC(=O)C(C)(C)Oc2ccc(Cl)cc2)cc1 | 2.5%
59 | CCOc1ccc(S(=O)(=O)NCCC(=O)NCC2CCCO2)cc1 (stereo unspecified) | -1.07%
60 | C=CCc1cccc2cc(C(=O)N3CCN(C(=O)OCC)CC3)c(=O)oc12 | 1.44%
61 | C=CCNc1nc(N)c(C(=C(C#N)C#N)c2ccccc2)s1 | 135% (active)
62 | Cc1ccc(C)c(NS(=O)(=O)c2cc(Br)cnc2N)c1 | 3.42%
63 | O=C1CCCN1CCCNC(=S)Nc1ccc(F)c(Cl)c1 | -1.02%
64 | CCCN(C(=O)CSc1nnc(N)s1)c1c(N)n(Cc2ccccc2)c(=O)[nH]c1=O | 48.3% (active)
65 | COc1ccccc1C(=O)Nc1ccc(OCC(=O)N2CCCCC2)cc1 | 42.3% (active)
66 | Cc1cccc(CCNC(=O)Cn2ncc3c([nH]c4ccc(C)cc43)c2=O)c1 | 1.24%
67 | CSCCC(NC(=O)c1ccco1)C(=O)NCCc1ccc(F)cc1 (stereo unspecified) | 0.46%
68 | Cc1sc2nc(SCCO)n(-c3ccccc3)c(=O)c2c1C | 1.67%
69 | CCc1ccc(N2CC(C(=O)NC3=NCCS3)CC2=O)cc1 (stereo unspecified) | 4.59%

Row | Compound | inhibition
70 | CCCc1nc2sc3c(c2c(=O)n1NC(=O)CCCl)CCCC3 | -0.17%
71 | CCCCCC(=O)Nc1ccc(S(=O)(=O)Nc2ccc(Cl)nn2)cc1 | -0.48%
72 | Cc1ccc(NC(=O)CN(C)C(=O)c2ccc(Br)o2)cc1 | 0.61%
73 | Cc1ccc(S(=O)(=O)N2C[C@@H](C)[C@]3(C2)[C@H](O)[C@H](OC(=O)NCc2ccccc2)C[C@H]2C(=O)N(c4ccccc4)C(=O)[C@H]23)cc1 | 67.2% (active)
74 | COc1cccc(C2CC(c3cccs3)=NN2C(=O)CSC2=NCCS2)c1OC (stereo unspecified) | 6.98%
75 | CC(Oc1ccc(F)cc1)C(=O)N1CCN(c2ncccn2)CC1 (stereo unspecified) | 1.68%
76 | COC(=O)c1sc(-c2ccc(C(C)(C)C)cc2)cc1NC(=O)/C=C/C(=O)O | 1.9%
77 | O=c1oc2c(CN3CCCCC3)c(O)ccc2c2c1CCCCC2 | 502% [above what the read-out allows, likely interference] (active)
78 | COc1ccc2nc(N3CCN(C(=O)c4ccc([N+](=O)[O-])o4)CC3)sc2c1 | -2.42%
79 | CCN(C(=O)CSc1cccc[n+]1[O-])c1ccccc1 | 0.35%
80 | O=C(OCC(=O)N(CCc1ccccc1)Cc1ccccc1)c1ccccc1[N+](=O)[O-] | -2.21%
81 | O=C(O/N=C(/c1ccccc1)c1ccncc1)c1ccccc1[N+](=O)[O-] | 2.83%
82 | CCOC(=O)C1CCN(C(=O)Cc2c(C(=O)O)[nH]c3ccccc23)CC1 | 3.52%
83 | Cc1cc(=O)n2nc(N3CCC(C(=O)Nc4c(F)c(F)c(F)c(F)c4F)CC3)sc2n1 | -1.25%
84 | O=C(CNC(=O)c1ccccc1)NCC(=O)OCc1ccc(Cl)cc1 | 0.34%
85 | N=c1ccn(CC(=O)NC(N)=O)c2ccccc12 | 0%
86 | CCCCCn1c(=O)c(C(=O)OCC)c(Cl)c2ccccc21 | 1.96%
87 | Cc1cc(=O)n2[nH]c(-c3cccc(Cl)c3)cc2n1 | 32.4% (active)
88 | COc1cccc(CN2CCC(C(=O)NC(c3ccc4c(c3)OCO4)c3ccccn3)CC2)c1 (stereo unspecified) | 0.6%
89 | c1cc(-c2ccc3[nH]ccc3c2)n2ccnc2c1 | 81.5% (active)
90 | O=C(NCC1CC1)c1onc(CSc2ccccc2)c1C(=O)NCC1CC1 | 3.54%
91 | CC(Sc1sc(=S)sc1SC(C)C(=O)O)C(=O)O (stereo unspecified) | -1.78%
